Kinases covered data for eleven compounds are collected here from article PMC7826789 (International Journal of Molecular Sciences, 2021).

Assay [1] concerns CHEK1.
In assay [2] the test system is CLK1.
The subject of assay [3] is CLK3.
For assay [4], the system named is CLK4.
Assay [5] relates to CDKL5.
Assay [6] deals with DRAK1.
Assay [7] deals with CHK2.
Assay [8] relates to CSNK1D.
The test system of assay [9] is CLK2.
The test system of assay [10] is DYRK1A.
Assay [11] concerns DYRK1B.
In assay [12] the test system is DYRK2.
Assay [13] relates to CSNK1A1.
Assay [14] concerns DDR1.
Assay [15] concerns CHEK2.

With `COc1cc(Nc2cnc(C#N)c(O[C@H](C)CN(C)C)n2)ncc1-c1cnn(C)c1` [CCT244747], in assay [1], the Kinases covered entry was “CHEK1”. In the case of `CC(C)C(=O)N[C@@H]1CCN(C(=O)Nc2nc3c(s2)-c2nc(-c4ccccc4Cl)ncc2CC3)C1` [BI00047804], the results for the Kinases covered entry in [2], in [3] and in [4] were “CLK1”, “CLK3” and “CLK4”, respectively. With `Cc1cc(NC(=O)c2cccc(NC(=O)/C=C/CN(C)C)c2)ccc1Nc1nccc(-c2cccnc2)n1` [JNK-IN-7], the Kinases covered result in assay [5] is “CDKL5”; in [6], “DRAK1”. As for `CNc1nc(Nc2ccc(C(=O)N3CCOCC3)cc2OC)nc2[nH]cc(Cl)c12` [JH-II-127], in assay [7], the Kinases covered entry is on record as “CHK2”. As for `Cc1nccc(-c2c(-c3ccc(F)cc3)ncn2CCCN2CCOCC2)n1` [SB-282975], the Kinases covered entry in assay [8] is on record as “CSNK1D”.

Take `CCOc1ccc2c(-c3ccnc(Nc4cccc(C(F)(F)F)c4)n3)cnn2n1` [GW811761X]: the Kinases covered entry in [2] was “CLK1”; in [9], “CLK2”.

Turning to `CCC(NN(C)C)=C1C(=O)Nc2ccc(C(C)=O)cc21` [BI00036838], the Kinases covered entry in assay [5] is listed as “CDKL5”; in [10], “DYRK1A”; in assay [11], “DYRK1B”; in assay [12] it was “DYRK2”. For the compound `Fc1ccc(-c2nn3ccccc3c2-c2ccncc2)cc1` [GW434756X], the Kinases covered entry in [13] was “CSNK1A1”. For `Cc1ccc(-n2nc(C(C)(C)C)cc2NC(=O)Nc2ccc(OCCN3CCOCC3)cc2)cc1` [BIRB0876BS], the Kinases covered result in [14] is recorded as “DDR1”. Consider `Cc1cn(-c2cc(NC(=O)c3ccc4c(c3)CN(c3cncnc3)C[C@@H]4C)cc(C(F)(F)F)c2)cn1` [D2202-1], for which, in assay [14], the Kinases covered result is recorded as “DDR1”. For the compound `FC1=CC(C3=NC2=CC(OC)=C(OC)C=C2C(N[C@H]4[C@H]([C@](C)(O)C)CNC4)=N3)=C(O)C=C1.Cl.Cl` [CCT241533], the Kinases covered entry in assay [15] is “CHEK2”.
